We go through 37 compounds from PubChem BioAssay (NCATS).

Records with an inconclusive call do not appear. Entries that show only a call come without a potency. Unmarked numbers belong to inactive results. The source made the active and inactive calls. The call rests on the fitted dose curve; in most records, active means well fitted curve in the direction sought with a large enough effect in the repeat runs; inconclusive means weak or mixed curves; inactive means no such curve, though single readings can be large; an effect the other way counts as inactive or inconclusive.
Further: nearly all actives have a fitted effect of over 55% in size.
Potency means the concentration at half of the fitted maximal effect.

Cytochrome P450 2C9 (Homo sapiens), sequence (P11712 whole entry, looked up): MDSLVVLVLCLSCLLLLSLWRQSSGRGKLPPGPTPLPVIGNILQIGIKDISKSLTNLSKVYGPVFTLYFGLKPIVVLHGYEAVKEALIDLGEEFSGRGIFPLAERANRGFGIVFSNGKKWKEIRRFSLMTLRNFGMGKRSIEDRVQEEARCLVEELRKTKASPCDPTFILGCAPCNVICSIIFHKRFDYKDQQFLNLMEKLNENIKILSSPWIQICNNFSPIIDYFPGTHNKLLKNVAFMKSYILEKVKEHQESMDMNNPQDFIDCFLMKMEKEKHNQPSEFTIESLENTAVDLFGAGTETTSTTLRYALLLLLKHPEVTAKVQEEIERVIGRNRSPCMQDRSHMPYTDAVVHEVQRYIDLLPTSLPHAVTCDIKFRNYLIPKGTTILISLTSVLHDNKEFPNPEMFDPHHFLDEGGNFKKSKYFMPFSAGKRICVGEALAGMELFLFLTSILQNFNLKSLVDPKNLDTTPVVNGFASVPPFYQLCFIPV

The first assay deals with Cytochrome P450 2D6 (Homo sapiens) (UniProt P10635). As to the kind of experiment: Cytochrome P450 family 2 subfamily D member 6 (CYP2D6) small molecule antagonists: luciferase biochemical (cell-free) qHTS assay (AID 1645840). The settings on record: P450-Glo CYP2D6 enzyme, luciferin luminescence, 1 h; series mostly up to 57.4 µM. A digest of the protocol: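 P450-Glo luminescent screen: recombinant CYP2D6 enzyme–proluciferin substrate mix preincubated with compound 10 min at room temperature, then NADPH regeneration added for 1 h at room temperature. Detection reagent added for 20 min; luciferin light read as relative luminescence units.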
Cytochrome P450 2D6 (Homo sapiens), sequence (P10635 whole entry, looked up): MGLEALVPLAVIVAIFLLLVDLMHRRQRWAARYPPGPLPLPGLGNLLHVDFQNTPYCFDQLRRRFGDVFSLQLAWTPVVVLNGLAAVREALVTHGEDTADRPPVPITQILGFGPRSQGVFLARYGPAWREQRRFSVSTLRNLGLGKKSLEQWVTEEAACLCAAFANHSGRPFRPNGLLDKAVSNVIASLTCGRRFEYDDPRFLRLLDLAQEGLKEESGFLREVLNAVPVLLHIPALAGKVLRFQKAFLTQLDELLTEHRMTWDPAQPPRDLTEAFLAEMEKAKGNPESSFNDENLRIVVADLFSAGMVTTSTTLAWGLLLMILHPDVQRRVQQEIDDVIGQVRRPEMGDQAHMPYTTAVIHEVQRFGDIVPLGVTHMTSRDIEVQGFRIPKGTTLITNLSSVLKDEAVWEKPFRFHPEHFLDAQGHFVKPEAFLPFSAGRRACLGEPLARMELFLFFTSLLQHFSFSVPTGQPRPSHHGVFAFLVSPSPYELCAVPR
On the technique in general: Quantitative high-throughput screening tests each substance at several concentrations.
For `C#Cc1ccc(-c2ccccc2F)cc1`, the Potency was 15.1 µM (active).

For `O=C(COCCOCCOCC(=O)Nc1c(I)cc(I)c(C(=O)O)c1I)Nc1c(I)cc(I)c(C(=O)O)c1I`, the Potency result was “inactive”.

Take `CCCCCCCCCCCCCC[N+](C)(C)C`: the Potency was 3.09 µM (active).

In the case of `CC(C)(C)C(=O)OCOC(=O)C1N2C(=O)CC2S(=O)(=O)C1(C)C` (centres undefined), the Potency entry is “inactive”.

As to `Cc1[nH]cnc1-c1ccc(Cl)cc1`, the Potency was 17.4 µM (active).

Turning to `O=C(O)Cn1c(=O)n(Cc2ccc(Br)cc2F)c(=O)c2ccc(Cl)cc21`, the Potency result was “inactive”.

On to `O=C(Oc1ccccc1)c1cccc(C(=O)Oc2ccccc2)c1`, for which the Potency was 30.7 µM (active).

Turning to `CCOC(=O)C(O)c1ccccc1` (centres undefined), the Potency entry is “inactive”.

Turning to `Brc1ccccc1-c1ccccc1`, the Potency result is “inactive”.

Take `CC(COc1ccccc1)NN` (centres undefined): the Potency is 16.9 µM (active).

Regarding `CCOc1c(N2CCOCC2)cnn(C)c1=O`, the Potency entry is “inactive”.

For the compound `CC(C)(C)C(O)/C=C/c1ccc2c(c1)OCO2` (centres undefined), the Potency was 11 µM (active).

Take `Nc1nnnn1-c1ccccc1`: the Potency entry was “inactive”.

In the case of `Cc1ccc(-c2ccccc2C#N)cc1`, the Potency result is “inactive”.

With `COC(=O)CCCCC(CCSS/C(CCO)=C(\C)N(C=O)Cc1cnc(C)nc1N)SC(C)=O` (centres undefined), the Potency entry is “inactive”.

For the compound `COC(=O)c1cc(Cl)ccc1NS(=O)(=O)C(F)(F)F`, the Potency entry is “inactive”.

`C/C(=N\O)[C@@H](C)NCC(C)(C)CN[C@H](C)/C(C)=N/O`: the Potency result was “inactive”.

Turning to `CCOc1ccccc1OCC1CNCCO1` (centres undefined), the Potency entry is “inactive”.

For the compound `CCN(CC)CC(=O)Oc1ccc(NC(C)=O)cc1`, the Potency entry was “inactive”.

As for `COC(=O)c1cc(S(N)(=O)=O)ccc1OC`, the Potency entry is “inactive”.

With `CC1(C)S[C@@H]2[C@H](NC(=O)C(c3ccccc3)S(=O)(=O)O)C(=O)N2[C@H]1C(=O)O` (some centres undefined), the Potency entry was “inactive”.

On to `Nc1nc(=O)n([C@@H]2O[C@H](CO)[C@@H](O)[C@@H]2F)cc1I`, for which the Potency entry is “inactive”.

Turning to `CO/N=C(\C(=O)O)c1csc(NC(=O)CCl)n1`, the Potency entry was “inactive”.

Turning to `COc1cc(S(N)(=O)=O)cc(C(=O)O)c1OC`, the Potency entry is “inactive”.

With `NCC[C@H](O)C(=O)N[C@@H]1C[C@H](N)[C@@H](O[C@H]2O[C@H](CN)[C@@H](O)[C@H](O)[C@@H]2O)[C@H](O)[C@@H]1O[C@H]1O[C@H](CO)[C@@H](O)[C@H](N)[C@@H]1O`, the activity change, negative = inhibition is 10.7% [at 0.91 µM].

In the case of `CCOC(=O)Oc1ccc(CCNC(=O)[C@H](CCSC)NC(C)=O)cc1OC(=O)OCC`, the Potency entry was “inactive”.

With `CC(=O)Nc1c(I)c(NC(C)=O)c(I)c(C(=O)O)c1I`, the Potency entry was “inactive”.

As for `Cc1coc2ccccc2c1=O`, the Potency entry was “inactive”.

As to `O=C(O)c1ccc(OCCN2CCCCC2)cc1`, the Potency entry is “inactive”.

`C1=CC2C3C=CC(C3)C2C1` (centres undefined): the Potency result is “inactive”.

Turning to `O=C(O)C(=O)Nc1cccc(-c2nn[nH]n2)c1`, the Potency result is “inactive”.

Regarding `O=C(CCCl)NCc1ccccc1`, the Potency result is “inactive”.

On to `COc1cc(C=O)ccc1O`, for which the Potency entry was “inactive”.

As for `Cc1cnc(NS(=O)(=O)c2ccc(N)cc2)nc1`, the Potency result is “inactive”.

Regarding `CCCC(CCC)(C(=O)OCC)C(=O)OCC`, the Potency entry is “inactive”.

As to `CC(C)(C)C1CCC(CC2=C(O)c3ccccc3C(=O)C2=O)CC1` (centres undefined), the Potency entry was “inactive”.

As for `CCO[C@H](Cc1ccc(OCCc2ccc(OS(C)(=O)=O)cc2)cc1)C(=O)O`, the Potency result was “inactive”.

The target of the next assay is Cytochrome P450 2C9 (Homo sapiens) (UniProt P11712). Briefly: Cytochrome P450 family 2 subfamily C member 9 (CYP2C9) small molecule antagonists: luciferase biochemical (cell-free) qHTS assay (AID 1645842). The settings on record: P450-Glo CYP2C9 enzyme assay, luciferin luminescence; series mostly up to 57.4 µM. In short, it runs like this:
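Luminescence, after 20 min with luciferin detection reagent, reflected CYP2C9 turnover during a 1 h NADPH-driven reaction at 37C. Enzyme-substrate mix contained 0.4% bovine serum albumin and was preincubated with compound 10 min at room temperature.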
On to `C#Cc1ccc(-c2ccccc2F)cc1`, for which the Potency was 12 µM (active).

In the case of `O=C(COCCOCCOCC(=O)Nc1c(I)cc(I)c(C(=O)O)c1I)Nc1c(I)cc(I)c(C(=O)O)c1I`, the Potency result is “inactive”.

Take `CCCCCCCCCCCCCC[N+](C)(C)C`: the Potency result was “inactive”.

For the compound `O=C(Oc1ccccc1)c1cccc(C(=O)Oc2ccccc2)c1`, the Potency was 6.48 µM (active).

As for `CCOC(=O)C(O)c1ccccc1` (centres undefined), the Potency result was “inactive”.

As to `Brc1ccccc1-c1ccccc1`, the Potency result was “inactive”.

For the compound `CCOc1c(N2CCOCC2)cnn(C)c1=O`, the Potency entry was “inactive”.

Turning to `CC(C)(C)C(O)/C=C/c1ccc2c(c1)OCO2` (centres undefined), the Potency is 3.09 µM (active).

Consider `COC(=O)CCCCC(CCSS/C(CCO)=C(\C)N(C=O)Cc1cnc(C)nc1N)SC(C)=O` (centres undefined), for which the Potency result is “inactive”.

Turning to `COC(=O)c1cc(Cl)ccc1NS(=O)(=O)C(F)(F)F`, the Potency result was “inactive”.

Take `C/C(=N\O)[C@@H](C)NCC(C)(C)CN[C@H](C)/C(C)=N/O`: the Potency result is “inactive”.

For `CCOc1ccccc1OCC1CNCCO1` (centres undefined), the Potency result was “inactive”.

Turning to `CCN(CC)CC(=O)Oc1ccc(NC(C)=O)cc1`, the Potency entry was “inactive”.

Take `COC(=O)c1cc(S(N)(=O)=O)ccc1OC`: the Potency result is “inactive”.

In the case of `CC1(C)S[C@@H]2[C@H](NC(=O)C(c3ccccc3)S(=O)(=O)O)C(=O)N2[C@H]1C(=O)O` (some centres undefined), the Potency entry is “inactive”.

As for `Nc1nc(=O)n([C@@H]2O[C@H](CO)[C@@H](O)[C@@H]2F)cc1I`, the Potency result is “inactive”.

As to `CO/N=C(\C(=O)O)c1csc(NC(=O)CCl)n1`, the Potency result was “inactive”.

As to `CC(=O)Nc1c(I)c(NC(C)=O)c(I)c(C(=O)O)c1I`, the Potency entry was “inactive”.

With `Cc1coc2ccccc2c1=O`, the Potency result is “inactive”.

For the compound `O=C(O)c1ccc(OCCN2CCCCC2)cc1`, the Potency result was “inactive”.

With `C1=CC2C3C=CC(C3)C2C1` (centres undefined), the Potency result was “inactive”.

On to `O=C(O)C(=O)Nc1cccc(-c2nn[nH]n2)c1`, for which the Potency result is “inactive”.

Regarding `O=C(CCCl)NCc1ccccc1`, the Potency entry was “inactive”.

On to `COc1cc(C=O)ccc1O`, for which the Potency result is “inactive”.

Consider `Cc1cnc(NS(=O)(=O)c2ccc(N)cc2)nc1`, for which the Potency result was “inactive”.

For `CC(C)(C)C1CCC(CC2=C(O)c3ccccc3C(=O)C2=O)CC1` (centres undefined), the Potency was 3.89 µM (active).

With `CCO[C@H](Cc1ccc(OCCc2ccc(OS(C)(=O)=O)cc2)cc1)C(=O)O`, the Potency result was “inactive”.
